# Shown are actives, neighbours in structure and some others; about 0.82% of the full set was active somewhere.
# PrPC surface inh: cell surface PrPC inhibition, primary TR-FRET screen; AID 720596; 370,000 tested, 0.43% active; P04156; inhibition, % at 13.8 µM; TR-FRET read-out; in the data active = inhibition above about 24%; also: 0% = median of the test wells and 100% = reference compound wells
# TcdB inh: blocks C. difficile toxin B glycohydrolase activity; inhibition, % at 9.99 µM; P18177; TcdB glycohydrolase enzymatic assay, plate reader; 350,000 tested, 0.24% active; AID 652162; in the data active = inhibition above about 10%
# DUSP3 inh: inhibitors of human VHR1 phosphatase (DUSP3) | AID 1654 | 290,000 tested, 0.52% active | inhibition, % at 13.3 µM | recombinant VHR phosphatase, pNPP absorbance | P51452; in the data active = inhibition above about 50%
# PrPC TRFRET cf: cell surface PrPC inhibition, TR-FRET confirmation; shares compounds with PrPC surface inh; cell surface PrPC level; inhibition, % at 13.8 µM; 1,500 tested, 65% active; in the data active = inhibition above about 25%
# LD9 cytotox: counter-screen for PrPc inhibitors: cytotoxicity in LD9 cells | inhibition, % at 13.8 µM | 1,500 tested, 29% active | luminescence viability | shares compounds with PrPC surface inh | AID 743201; in the data active = inhibition above about 9.5%
# Starred values were filed as active, the others as inactive; nt = no result given.
SMILES,PrPC surface inh,TcdB inh,DUSP3 inh,PrPC TRFRET cf,LD9 cytotox
CCN(CC)C(=O)CSc1ncnc2sc(C)c(C)c12,3,2,13,nt,nt
C1=C(CCNc2ncnc3c2[nH]c2ccccc23)CCCC1,40*,1,12,40*,22*
CCc1cc2cccc(C)c2nc1SCC(=O)Nc1cc(C)on1,15,0,16,nt,nt
N#Cc1c(N)n(C2OC(CO)C(O)C2O)c2ncnc(N)c12 (configuration not stated),26*,2,nt,30*,34*
C[C@@H]1CN([C@@H](C)CO)C(=O)c2cc(NS(=O)(=O)c3ccccc3)ccc2O[C@@H]1CN(C)Cc1ccncc1,nt,0,nt,nt,nt
COCCNC(=O)C[C@@H]1CC[C@@H]2[C@@H](COc3ccc(NC(=O)C4CCOCC4)cc3C(=O)N2C)O1,nt,-1,nt,nt,nt
CC(C)CC#Cc1ccc2c(c1)O[C@H](CN(C)C(=O)Cc1ccncc1)[C@@H](C)CN([C@H](C)CO)S2(=O)=O,nt,-2,nt,nt,nt
O=C(Nc1ccc(Cl)c(C(F)(F)F)c1)c1ccncc1,15,2,17,nt,nt
CCC(=O)N[C@@H]1C=C[C@H](CC(=O)NCc2cc(F)cc(F)c2)O[C@H]1CO,nt,-1,nt,nt,nt
CN1CCN(C(=O)C[C@@H]2CC[C@H]3[C@@H](COc4ccc(NC(=O)C5CC5)cc4C(=O)N3C)O2)CC1,nt,-1,nt,nt,nt
CCN(c1ccccc1)S(=O)(=O)c1ccc2c(c1)CC(C)N2C(=O)C1CC1 (configuration not stated),10,1,-4,nt,nt
CCCCCN1C(=O)c2cc(OC)ccc2[C@@]2(C(=O)OCC)Cc3cc(Cl)ccc3[C@@H]12,33*,1,nt,47*,99*
C[C@@H]1CN([C@@H](C)CO)C(=O)c2cc(NC(=O)Cn3cnnn3)ccc2O[C@H]1CN(C)Cc1ccccc1,nt,-1,nt,nt,nt
CCC(=O)N(C)C[C@@H]1Oc2ncc(-c3ccc(C)cc3)cc2C(=O)N([C@H](C)CO)C[C@H]1C,nt,-5,nt,nt,nt
C[C@H]1CN([C@@H](C)CO)C(=O)c2cccc(NC(=O)Nc3ccc(F)cc3)c2O[C@@H]1CN(C)Cc1ccc(C(=O)Nc2ccccc2N)cc1,nt,-6,nt,nt,nt
Cc1cccc(NC(=S)NCc2ccc3c(c2)cc(C)n3C)c1C,28*,0,5,5,1
FC(F)(F)c1cc(Cl)c2nc(-c3ccc(Cl)cc3)c(Cc3ccsc3)n2c1,2,1,nt,nt,nt
C[n+]1cc2c3c(ccc2c2ccc4cc5c(cc4c21)OCO5)OCO3,87*,0,nt,101*,99*
Cc1cc(O)c(C(C)C)cc1C1(c2cc(C(C)C)c(O)cc2C)OC(=O)c2ccccc21,25*,9,35,16,-7
COc1ccc(NC(=O)N[C@H]2CC[C@H](CC(=O)NC3CCCCC3)O[C@H]2CO)cc1,nt,0,nt,nt,nt
CC(C)NC(=O)N(C)C[C@H]1Oc2ccc(NC(=O)Nc3ccc(F)cc3)cc2CC(=O)N([C@@H](C)CO)C[C@@H]1C,nt,0,nt,nt,nt
C[C@@H]1CN([C@@H](C)CO)C(=O)c2cc(/C=C/c3ccccc3)cnc2O[C@H]1CN(C)C(=O)Nc1ccccc1F,nt,-1,nt,nt,nt
COc1cc(NS(=O)(=O)c2ccc(C)cc2)c2ncccc2c1,51*,nt,18,51*,69*
O=C(CSc1cnc2ccccc2n1)NC1CCCC1,33*,nt,-4,40*,-1
CCOC(=O)C1CCN(C(=O)C(=O)c2cn(CC(=O)N3CCCCCC3)c3ccccc23)CC1,26*,1,-9,22,-10
SMILES,PrPC surface inh,TcdB inh,DUSP3 inh,PrPC TRFRET cf,LD9 cytotox
Brc1ccc(-c2nnc3sc(CNC4CCCC4)cn23)cc1,46*,2,-4,58*,-3
FC(F)(F)c1ccc2nc(CNc3nc(N4CCOCC4)nc4c3ncn4-c3ccsc3)[nH]c2c1,41*,nt,nt,37*,17*
COc1cc(/C=N/NC(=O)/C(=C/c2ccccc2)CCO)ccc1O,-1,nt,30,nt,nt
Cc1ccc(O)c(C(=O)c2cnc3c(c2)COc2ccc(C)cc2-3)c1,-9,nt,0,nt,nt
CCc1ccc(NC(=O)C2CC=CCC2C(=O)O)cc1 (configuration not stated),-4,nt,25,nt,nt
CCOC(=O)[C@]12Cc3cc(OC)ccc3[C@H]1N(C1CCCCC1)C(=O)c1ccccc12,26*,1,nt,42*,95*
C[C@H]1CN([C@@H](C)CO)C(=O)c2cc(/C=C/c3ccccc3)cnc2O[C@@H]1CN(C)C(=O)c1ccccc1,nt,2,nt,nt,nt
COc1ccc2c3c([nH]c2c1)[C@H](CO)N(Cc1cccc(Cl)c1)CC31CN(C(C)=O)C1,nt,-1,nt,nt,nt
COc1cc(C(=O)N[C@@H](C)C(=O)N2CCC3(CC2)NCCc2[nH]cnc23)cc(OC)c1OC,25*,2,-4,6,4
C[C@@H]1CCCCO[C@@H](CN(C)C(=O)c2ccncc2)[C@H](C)CN([C@H](C)CO)C(=O)c2cc(NC(=O)c3ccccc3)ccc2O1,nt,-1,nt,nt,nt
C[C@H](CO)N1C[C@H](C)[C@@H](CN(C)Cc2cccnc2)Oc2ncc(C3=CCCC3)cc2C1=O,nt,0,nt,nt,nt
C[C@H](CO)N1C[C@H](C)[C@H](CN(C)C(=O)C2CC2)OCc2ccccc2-c2c(n(C)c3ccccc23)C1=O,nt,-5,nt,nt,nt
CCc1ccccc1N(C)S(=O)(=O)c1ccc2[nH]cc(C(=O)N3CCc4ccccc43)c(=O)c2c1,100*,0,0,4,-5
Cn1cnc(S(=O)(=O)N2C[C@H](O)COC[C@H]3O[C@@H](CC(=O)NCc4cc(F)cc(F)c4)CC[C@@H]32)c1,nt,-8,nt,nt,nt
COc1ccc(N2C(N)=NC(N)=NC23CCCC3)cc1,-5,nt,29,nt,nt
COc1ccccc1N(C(=O)c1ccncc1)c1nc(-c2ccc([N+](=O)[O-])cc2)cs1,26*,1,-1,38*,-3
COc1ccc(-c2nc3c(C)cc(Br)cn3c2CC(C)(C)C)cc1OC,42*,-9,nt,52*,-4
COc1ccc(S(=O)(=O)Nc2ccc3c(c2)CC(=O)N([C@H](C)CO)C[C@H](C)[C@H](CN(C)C(=O)Nc2cccc4ccccc24)O3)cc1,nt,0,nt,nt,nt
C[C@@H]1CN([C@@H](C)CO)C(=O)c2cc(C3=CCCCC3)cnc2O[C@H]1CN(C)C(=O)C1CCOCC1,nt,0,nt,nt,nt
Cc1ccccc1NC(=O)C1CCCN(S(=O)(=O)c2ccc3c(c2)C(C)(C)C(=O)N3C)C1 (configuration not stated),12,0,6,nt,nt
Cc1cccc(Nc2ncnc3ccc(Br)cc23)c1,26*,2,24,31*,-1
Cc1cc(C)c2c(c1)cc(C)c1nnc(SCC(=O)N3CCCc4ccccc43)n12,-5,nt,10,nt,nt
O=C(N[C@H]1CC[C@@H](CCn2cc(C3(O)CCCC3)nn2)O[C@H]1CO)C1CCOCC1,nt,-1,nt,nt,nt
CC(C)(CO)NC(=O)C(c1ccccc1)c1ccccc1,9,nt,1,nt,nt
Cc1nnc(NC(=O)CSc2nc(C(C)C)nc3ccccc23)s1,29*,0,2,78*,-4

# Compound activity: PubChem BioAssay, several laboratories
